The text below walks through data of PubChem BioAssay AID2284082 (EPA ToxCast).

Inconclusive results are not listed. Calls of active or inactive are those of the source. Rule for the calls: active = hit-call score of the fitted dose curve at least 0.9, where 1 is the maximum; inconclusive = response in the unintended direction; inactive = score below 0.9.

Chain of human Akt2 (PKBbeta) AGC Kinase, AKT2 (gene 208) (P31751 whole entry, looked up): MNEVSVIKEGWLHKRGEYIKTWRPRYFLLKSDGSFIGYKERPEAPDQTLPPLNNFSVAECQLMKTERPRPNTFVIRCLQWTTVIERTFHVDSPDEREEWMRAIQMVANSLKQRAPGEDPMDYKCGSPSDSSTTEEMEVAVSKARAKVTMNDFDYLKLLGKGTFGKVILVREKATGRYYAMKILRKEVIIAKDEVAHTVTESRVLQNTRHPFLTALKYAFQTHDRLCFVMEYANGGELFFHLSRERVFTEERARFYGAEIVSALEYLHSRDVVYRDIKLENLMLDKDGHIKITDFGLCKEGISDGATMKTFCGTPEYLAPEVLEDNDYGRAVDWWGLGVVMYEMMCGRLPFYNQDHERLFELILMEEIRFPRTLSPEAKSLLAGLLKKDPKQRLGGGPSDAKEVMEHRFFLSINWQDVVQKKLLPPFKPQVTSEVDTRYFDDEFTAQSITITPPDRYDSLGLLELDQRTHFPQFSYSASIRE

The assay has as its target human Akt2 (PKBbeta) AGC Kinase, AKT2 (gene 208) (UniProt P31751). Kind of assay: ERF_FR_ENZ_hAKT2: Eurofins (ERF) Enzymatic Radiometric [Km ATP] KinaseProfiler LeadHunter Assay for human Akt2 (PKBbeta) AGC Kinase. The procedure: ERF_FR_ENZ_hAKT2 is a biochemical, single-readout assay that uses extracted gene-proteins in a cell-free assay. Measurements were taken 0.5 hour after chemical dosing in a 96-well plate. See Akt2 (PKBbeta) Human AGC Kinase Enzymatic LANCE Assay [Km ATP], Cerep.ERF_FR_ENZ_hAKT2 is an assay component calculated from the ERF_FR_ENZ_hAKT2 assay. It is designed to measure enzyme activity using a type of enzyme reporter as detected by fluorescence intensity with LANCE technology.Data from the assay component ERF_FR_ENZ_hAKT2 was analyzed at the assay endpoint, ERF_FR_ENZ_hAKT2, in the positive analysis fitting direction relative to DMSO as the negative control and baseline of activity. Using a type of enzyme reporter, loss-of-signal activity can be used to understand changes in enzymatic activity as they relate to gene AKT2. To generalize the intended target to other relatable targets, this assay endpoint is annotated to the kinase intended target family, where the subfamily is serine/threonine kinase.
PKBb (h) is incubated with 8 mM MOPS pH 7.0, 0.2 mM EDTA, 30 uM […], 10 mM MgAcetate and [g- 33P]-ATP (specific activity and concentration as required). The reaction is initiated by the addition of the Mg/ATP mix. After incubation for 40 minutes at room temperature, the reaction is stopped by the addition of phosphoric acid to a concentration of 0.5%. […]
With `Oc1ccc(O)cc1`, the result was inactive.
